# Test results published in ChEMBL document CHEMBL1157539, “Thousands of chemical starting points for antimalarial lead identification” (Nature, 2010).
# Experiments:
# Format in all cases: functional
# [1] = tested on: Plasmodium falciparum; assay: GSK_TCMDC: Inhibition of Plasmodium falciparum 3D7 in whole red blood cells, using parasite LDH activity as an index of growth. Test compounds present at 2uM
# [2] = tested on: Plasmodium falciparum; assay: GSK_TCMDC: Inhibition of Plasmodium falciparum Dd2 in whole red blood cells, using parasite LDH activity as an index of growth. Test compounds present at 2uM
# [3] = tested on: HepG2; assay: GSK_TCMDC: Percent inhibition of human HepG2 cell line. Test compounds present at 10uM.
compound,measurement,setting,value
Br.CC1(C)N=C(N)N=C(N)N1OCCCOc1cccc(C(=O)O)c1,Inhibition,[1],94%
same,Inhibition,[2],96%
same,Inhibition,[3],73%
Cc1cc(=O)c(-c2ccc(Oc3ccc(C(F)(F)F)cc3)cc2)c(C)n1O,Inhibition,[1],94%
same,Inhibition,[2],78%
same,Inhibition,[3],18%
Cc1cc(F)ccc1[C@H]1CNCCN1C(=O)N(C)C(C)(C)c1cc(C(F)(F)F)cc(C(F)(F)F)c1.Cl,Inhibition,[1],100%
same,Inhibition,[2],100%
same,Inhibition,[3],24%
CC(C)Cc1cn(-c2nc(-c3nc4ccccc4[nH]3)cs2)c2cc(Cl)ccc12.Cl,Inhibition,[1],99%
same,Inhibition,[2],68%
same,Inhibition,[3],9%
O=C(NCC1CCCCC1)c1cc(=O)c2ccccc2o1,Inhibition,[1],98%
same,Inhibition,[2],77%
same,Inhibition,[3],0%
Cl.O=c1cc(NCCCNCc2sc(Br)nc2Br)[nH]c2ccccc12,Inhibition,[1],92%
same,Inhibition,[2],44%
same,Inhibition,[3],1%
CCCCN(CCCC)Cc1cc(Nc2ccnc3cc(Cl)ccc23)ccc1O.Cl,Inhibition,[1],100%
same,Inhibition,[2],87%
same,Inhibition,[3],67%
CCN(CC)CCNC(=O)c1ccc(N/C=C2\C(=O)Nc3ccc(S(=O)(=O)Cc4c(Cl)cccc4Cl)cc32)cc1,Inhibition,[1],100%
same,Inhibition,[2],56%
same,Inhibition,[3],25%
COc1cc(Nc2nccc(-c3c(-c4cccc(NC(=O)c5c(F)cccc5F)c4)nn4ccccc34)n2)cc(OC)c1OC,Inhibition,[1],98%
same,Inhibition,[2],98%
same,Inhibition,[3],74%
CCOC(=O)c1c(NC(=O)c2ccccc2)sc2c(O)c(CNC3CCCCC3)ccc12,Inhibition,[1],99%
same,Inhibition,[2],98%
same,Inhibition,[3],6%
CN1CCN(c2ccc(Nc3ncc(C#N)c(Nc4ccccc4C(N)=O)n3)cc2)CC1.Cl,Inhibition,[1],92%
same,Inhibition,[2],93%
same,Inhibition,[3],43%
